Here are results for 64 compounds from PubChem BioAssay AID504832 (National Center for Advancing Translational Sciences (NCATS), 2011).

About 18,000 (5.8%) of roughly 310,000 compounds were called active. Roughly 22% stayed inconclusive and do not appear here. The call rests on the fitted dose curve; in most records, active means well fitted inhibition curve with a large enough effect; inconclusive means small, poorly fitted or top-dose-only effect, or another doubt; inactive means no such curve, though single readings can be large or run the other way. This excerpt belongs to a sample that is enriched for actives.
On the % scale 0 is the no-effect control and ±100 the full control effect; potency means the concentration at half of the fitted maximal effect.

A short description of this assay: Primary qHTS for delayed death inhibitors of the malarial parasite plastid, 48 hour incubation. Conditions: P. falciparum luciferase growth in erythrocytes; series mostly up to 28.7 µM; activity change, negative = inhibition: at the top concentration. The essentials: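 Luciferase-expressing parasites in RBCs, 2% Hct / 0.1% parasitemia final; RPMI 1640 + 0.5% Albumax; 37 C, 5% CO2, one generation; luminescence read-out, lower signal = inhibition.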
For orientation: qHTS replaces the single test concentration by a dilution series.
Consider `CN1C(=O)[C@H]2[C@@H](C3CC3)N3C(=O)CN(Cc4ccccc4)C(=O)[C@@]3(C)[C@H]2C1=O`, for which the “activity change, negative = inhibition” value is 27.4% (inactive).
The same measure, in the same setting: as for `O=C(OCCN1C(=O)c2ccccc2C1=O)Oc1ccccc1`, the figure is 9.7% (inactive).
As to `CC[n+]1c(C)n(-c2ccccc2)c2ccc(NC(C)=O)cc21`, the Potency is 4.65 µM (active).
Consider `O=C(CNC(=O)c1ccc(Br)o1)NCC1CCCO1` (centres undefined), for which the “activity change, negative = inhibition” value was 24.5% (inactive).
Take `CCOc1ncccc1C(=O)OCC(=O)c1c[nH]c2ccccc12`: the Potency is 13.1 µM (active).
`O=C(c1ccc(Cl)c(Cl)c1)N1CCCC1`: the “activity change, negative = inhibition” value was 18.7% (inactive).
`N#Cc1c2c(c(N3CCN(CCO)CC3)n3c1nc1ccccc13)CCCC2`: the Potency was 0.828 µM (active).
Take `CC1CCCN(CC(=O)Nc2cc(Cl)ccc2Oc2ccccc2)C1` (centres undefined): the Potency was 14.7 µM (active).
As to `COc1ccccc1N1CCN(C(=O)c2ccc(NC3=NC4CS(=O)(=O)CC4S3)cc2)CC1` (centres undefined), the “activity change, negative = inhibition” value was 14.2% (inactive).
On the same count and under the same terms, as for `O=C(O)c1ccc(S(=O)(=O)N2CCOCC2)o1`, the figure is 23.6% (inactive).
In the case of `Cc1ccc(-c2cc(C(=O)NCc3cn(C)nc3C)c3cc(Br)ccc3n2)cc1`, the Potency was 2.94 µM (active).
On to `Cc1ccc(NC(=O)CSc2nc(=O)n(CCN(C)C)c3c2CCCC3)c(C)c1`, for which the “activity change, negative = inhibition” value was 1.01% (inactive).
The same measure, in the same setting: in the case of `Cc1ccc(COC(=O)CN2C(=O)NC3(CCCC3)C2=O)cc1` it was -11.2% (inactive); in that of `COc1cc(C2C3=C(CCCC3=O)OC3=C2C(=O)CCC3)ccc1OCC(=O)Nc1ccccc1`, -26.2% (inactive).
`C=CCOc1cccc(CNCc2cccnc2)c1`: the “activity change, negative = inhibition” value was 8.42% (inactive).
On the same count and under the same terms, in the case of `COc1ccc(CCN=C2SCC(=O)N2Cc2ccccc2)cc1OC` it was -10.1% (inactive); in that of `COc1cccc(CNC(=O)CCC2CCCN(C(=O)c3ccc(F)c(Cl)c3)C2)c1` (centres undefined), -19% (inactive); in that of `CCn1cc(C(=O)N[C@@H](C)C(=O)NCCO)c(=O)c2cc3c(cc21)OCO3`, 20.8% (inactive).
Regarding `O=C(O)CSCC(=O)Nc1cccc(C(F)(F)F)c1`, the “activity change, negative = inhibition” value was 7.05% (inactive).
The same measure, in the same setting: as for `CN(CC(=O)Nc1ccc(Cl)cc1)CC(=O)Nc1cccc2ccccc12`, the figure is 12.5% (inactive).
For `CCOc1cc(/C=N/NC(=O)CN2CCCCC2)ccc1O`, the “activity change, negative = inhibition” value was 37.9% (inactive).
Same read-out and setting: as for `O=C(c1cc2ccccc2o1)N1CCN(c2cccc(C(F)(F)F)c2)CC1`, the figure is 7.94% (inactive); as for `O=C(COC(=O)c1cccs1)NCc1cccs1`, 17.6% (inactive); as for `O=C(NNC(=O)c1ccco1)Nc1ccccc1`, 21.8% (inactive).
With `O=[N+]([O-])c1ccc2c(c1)Nc1nc3ccccc3nc1N2`, the “activity change, negative = inhibition” value is 129% (inactive).
On the same count and under the same terms, as for `CN1C(=O)C2(OCCCO2)c2cc(Cl)ccc21`, the figure is 12.7% (inactive).
With `COCCN1C(=O)C(=O)/C(=C(/O)c2ccc(S(=O)(=O)N3CCOCC3)cc2)C1c1ccc(O)c(OC)c1` (centres undefined), the “activity change, negative = inhibition” value was 29.1% (inactive).
Take `CCN(CC)S(=O)(=O)c1cc(C(=O)Nc2cc(S(=O)(=O)N3CCOCC3)ccc2N2CCCC2)ccc1F`: the Potency is 7.38 µM (active).
With `Cc1csc(SCC(=O)N(c2ccccc2)C(C)C)n1`, the Potency is 10.4 µM (active).
As for `CCOC(=O)C1CCN(C(=O)Cn2cc(C#N)c3ccccc32)CC1`, the “activity change, negative = inhibition” value is -19.6% (inactive).
In the case of `CCOc1ccc(NC(=O)CCC(=O)NNC(=O)NC2CCCCC2)cc1`, the “activity change, negative = inhibition” value is -21.8% (inactive).
Take `COc1ccc(-n2nc(C(=O)NCC(=O)N3CCN(c4ccccc4OC)CC3)c3ccccc3c2=O)c(OC)c1`: the Potency was 1.04 µM (active).
For `O=c1c2ccccc2ccc2ccc(P(=O)(O)O)cc12`, the “activity change, negative = inhibition” value is 25.5% (inactive).
On the same count and under the same terms, as for `CC(=O)N(Cc1cc(=O)[nH]c2ccccc12)c1ccc(C)cc1C`, the figure is -19.8% (inactive); as for `Cc1ccc(Cn2nnc3c(=O)n(CC(=O)N4CCCCC4)cnc32)cc1`, 46.2% (inactive); as for `CC(C)CN(C(=O)Cn1c(=O)cnc2ccccc21)C1CCS(=O)(=O)C1` (centres undefined), 13.7% (inactive).
`COC(CNC(=O)c1ccc2c(c1)ncn2-c1cc(C)cc(C)c1)OC`: the “activity change, negative = inhibition” value was -21.4% (inactive).
The same measure, in the same setting: in the case of `CCC(C)Sc1nc2c(cnn2-c2ccc(F)cc2)c(=O)[nH]1` (centres undefined) it was 18.2% (inactive).
Regarding `Cc1ccc(-c2cc(C(=O)Nc3nn[nH]n3)c3ccccc3n2)c(C)c1`, the “activity change, negative = inhibition” value was -32% (inactive).
In the case of `COCCCn1c(SCC(=O)NC2CCCC2)nnc1-c1ccccc1`, the “activity change, negative = inhibition” value was 0.923% (inactive).
On to `Cn1ncc(Br)c1C(=O)NC1CCCC1`, for which the “activity change, negative = inhibition” value is 104% (inactive).
On the same count and under the same terms, in the case of `O=C(CN1CCN(C(=O)C2CCCO2)CC1)Nc1c(Cl)cccc1Cl` (centres undefined) it was 0.239% (inactive); in that of `Cc1cc(NC(=O)CCC(=O)N(Cc2ccccc2)C(C(=O)NC2CCCC2)c2ccc(C)o2)no1` (centres undefined), -18.2% (inactive); in that of `O=C(OCC(=O)c1c[nH]c2ccccc12)c1cccc(O)c1`, 334% (inactive).
As to `O=C(Cn1c(-c2ccc(Cl)cc2)noc1=O)N1CCN(c2ccccc2F)CC1`, the Potency is 11.7 µM (active).
Turning to `COc1ccc(NC(=O)[C@H](NC(=O)[C@@H]2Cc3ccccc3CN2)c2ccccc2)cc1`, the “activity change, negative = inhibition” value is -16.2% (inactive).
On to `CC(Oc1ccc(Br)cc1)C(=O)NCC(c1ccco1)N1CCCCC1` (centres undefined), for which the Potency is 11.7 µM (active).
Regarding `COc1ccc2c(c1)OC(O)(C(F)(F)C(F)F)CC2=O` (centres undefined), the Potency is 3.29 µM (active).
Consider `Cc1ccccc1N1CCN(C2CCCN(C(=O)c3cn4c(C)cccc4n3)C2)CC1` (centres undefined), for which the “activity change, negative = inhibition” value was -29% (inactive).
The same measure, in the same setting: in the case of `COc1ccc(C(=O)C2CCCN(C(=O)c3cc(C)on3)C2)cc1F` (centres undefined) it was 42.1% (inactive); in that of `Cc1cccn2c(=O)c(/C=C(\C#N)S(=O)(=O)c3ccc(Cl)cc3)c(N3CCC(C(N)=O)CC3)nc12`, -2.98% (inactive).
Same read-out and setting: as for `C[C@@H](NC(=O)c1nc[nH]c1C(=O)N1CCN(C(=O)OC(C)(C)C)CC1)c1ccccc1`, the figure is -19.3% (inactive); as for `CCCCNC(=O)N1CCCC(N(C)CCc2ccc(OC)c(OC)c2)C1` (centres undefined), -0.406% (inactive); as for `COc1ccc(CCNC(=O)Cn2c(=O)n(CC3CCCO3)c(=O)c3ccccc32)cc1OC` (centres undefined), -10.1% (inactive).
Turning to `Cc1ccc(-c2nc(-c3ccncc3)no2)c(C)c1`, the “activity change, negative = inhibition” value was 18% (inactive).
Same read-out and setting: as for `COc1ccc(C(=O)Nc2nncs2)c(OC)c1`, the figure is 81.1% (inactive).
Turning to `COc1cc(OC)cc(C(=O)NNC(=O)CCOc2ccccc2OC)c1`, the “activity change, negative = inhibition” value is 10.8% (inactive).
The same measure, in the same setting: in the case of `N#CCN(C(=O)COC(=O)C1CC2CCCC(C1)C2=O)c1ccccc1` (centres undefined) it was -0.813% (inactive).
On the same count and under the same terms, as for `COc1cccc(NC(=O)c2ccccc2N(Cc2ccccc2)S(C)(=O)=O)c1`, the figure is -14.6% (inactive); as for `CCc1cccc(NC(=S)N(CCN(C)C)C2CCN(C(C)C)CC2)c1`, -29.2% [at 0.00184 µM] (inactive).
`O=C1c2ccccc2S(=O)(=O)N1CC(O)Cn1c2ccccc2c2ccccc21` (centres undefined): the “activity change, negative = inhibition” value was -9.89% (inactive).
The same measure, in the same setting: in the case of `COCCn1c(C)cc(C(=O)COC(=O)CNC(=O)c2ccco2)c1C` it was 21.6% (inactive).
On the same count and under the same terms, in the case of `O=C(Nc1nnc(-c2ccc(F)cc2)s1)c1c(F)cccc1Cl` it was 10.8% (inactive).
As for `CC(C)CCNC(=O)C1CCCN(S(=O)(=O)c2ccc(F)cc2)C1` (centres undefined), the “activity change, negative = inhibition” value is -11.9% (inactive).
